# Measured values reported in the supplement of paper PMC10338343.
# ± gives the standard deviation. Over roughly 5,500 sequences, “pre-steady-state target cleavage rate” has its median near 0.1; the highest 2% begin near 0.64. Shown is part of a subset that was picked to be rich in the highest values.
# System: MIWI (PIWIL1) piRISC loaded with piRNA #2 (30 nt)
# Assay: pre-steady-state target cleavage rate (min^-1); MIWI and MILI are mouse PIWI proteins and EfPiwi is from a freshwater sponge; tags in brackets are library labels; higher = faster piRNA-guided slicing of the target
# Conditions: guide: piRNA #2 5'p-UUAGGUAACCCAGUAGAUCCAGAGGAAUUC; auxiliary factor: 500 nM mouse GTSF1
# Procedure, shortened: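 Using HEPES–potassium acetate buffer at 33 °C, 1 nM active affinity-purified piRISC with a single synthetic guide was mixed with 0.1 nM transcribed, DNA-blocked target RNA library for 0–8 or 0–960 min, with or without 500 nM GTSF1 partner protein. Uncleaved targets were sequenced and normalised to depth and to weakly complementary targets, and three trials were pooled with k3 capped at 0.0001 min^-1. A burst-and-steady-state fit gave the pre-steady-state cleavage rate.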
row,Sequence,pre-steady-state target cleavage rate
1,GAAUUCCUCUCGUUCUACUGGGUUACCUAA,0.793 ± 0.058
2,CUUAAGGAGAGGAUCUACUGGGUUACCUCA,0.012 ± 0.0055
3,GAAUUCCUGUGGAUCUACUGGGUUACGUAA,0.637 ± 0.063
4,CUUUUCCUCAGGAUCUACUGCGUUACCUAA,0.524 ± 0.062
5,CUUAACCUCUCGAUCUACUGGGUUACGUAA,0.551 ± 0.037
6,CAAUUCCACUGGAUCUACUGCGUUACCUAA,0.468 ± 0.067
7,GAAUUCCUCUGGAUCUACUGGCUAACCUAA,0.0225 ± 0.0083
8,CUAUUCCUCUGGAAGUACUGGGUUACCUAA,0.631 ± 0.046
9,CAAUUCCACUGGAUCUACUGGGUUACCAAA,0.456 ± 0.083
10,CUUUUCCUCUGGAUCUACUGCGUUACCUAA,0.527 ± 0.057
11,CAAAUCCUCUGGUUCUACUGGGUUACCUAA,0.79 ± 0.044
12,CUUAUCCUCUGGAUACUACUGGGUUACCUAA,0.419 ± 0.059
13,CUAUUCCUCUCGAUCAACUGGGUUACCUAA,0.637 ± 0.047
14,CUUAAGGACUGGAUCUUCUGGGUUACCUAA,0.0593 ± 0.037
15,CUUAACCUGCUGGAUCUACUGGGUUACCUAA,0.356 ± 0.036
16,CUUAUCCUCUGGAUAUACUGGGUUACCUAA,0.688 ± 0.052
17,CUUUUCCUCUGGAUAUACUGGGUUACCUAA,0.628 ± 0.04
18,CUUUUCCUCUGCAUCUACUGCGUUACCUAA,0.49 ± 0.037
19,CUAUUCCUCUCGAUCUACUCGGUUACCUAA,0.196 ± 0.017
20,CUAUUCCUCUGCAUCUACUGCGUUACCUAA,0.654 ± 0.047
21,CUUAUCCUCUGGAUCUACUGGGUUAACUAA,0.407 ± 0.071
22,CUAUUCCUCCUGGAUCUACUGGGUUACCUAA,0.613 ± 0.06
23,CUUAUCCUCUGGAUCUUCUGGGAUACCUAA,0.144 ± 0.025
24,GAAUUCCUCUGGAUCUACUGAGGUUACCUAA,0.00556 ± 0.0037
25,GAAAUCCUCAGGAUCUACUGGGUUACCUAA,0.446 ± 0.051
26,CAAUUCCUCUGGAUCUAGACCCAAUGGAUA [g14:g29:cont:t1A],< 0.0001

row,Sequence,pre-steady-state target cleavage rate
1,CUAUUCCUCUGGCUCUACUGGGUUACCUAA,0.612 ± 0.042
2,CUAUUCCUCUCGUUCUACUGGGUUACCUAA,0.75 ± 0.077
3,CUUAACCUCUGGAUCUACUGGGUAAGCUAA,0.05 ± 0.0099
4,CUUAACCUCUCGAUCUACUGGCUUACCUAA,0.173 ± 0.016
5,CUAAUCCUCUGGAUCAACUGGGUUACCUAA,0.381 ± 0.043
6,GAAUUCCUCUGGAUUUACUGGGUUACCUAA,0.425 ± 0.073
7,CAAUUCCUCUCGAUGUACUGGGUUACCUAA,0.672 ± 0.056
8,CUUAACCUCUGGAUCAACUCGGUUACCUAA,0.0679 ± 0.013
9,CAAUUCCUCUGGUUCUACUGGGUUACCUAA,0.868 ± 0.05
10,CUUAACCUCAGGAUCUAGUGGGUUACCUAA,0.128 ± 0.017
11,GAAUUCCACUCGAUCUACUGGGUUACCUAA,0.564 ± 0.056
12,CAAUUCCUCUGAGAUCUACUGGGUUACCUAA,0.545 ± 0.057
13,CUAUUCCUCUGGAUCUACUGGGUUACGUAA,0.63 ± 0.047
14,CUUAACCUCUGGAUGUUCUGGGUUACCUAA,0.244 ± 0.019
15,CUUAUCCUCUGGAACUACUGGGUUACCUUA,0.254 ± 0.03
16,CAAUUCCUCUGGAUACUACUGGGUUACCUAA,0.519 ± 0.068
17,CUUAAGCUCUGCAUCUACUGGGUUAGCUAA,0.182 ± 0.027
18,CAAUUCCUCUGGAACUACUCGGUUACCUAA,0.157 ± 0.022
19,CAAUACCUCUGGAUCUACUGGGUUACGUAA,0.567 ± 0.059
20,CAAUUCCUCUGGAUCUACUCGGUUUCCUAA,0.0763 ± 0.028
21,CUAUUCCACUGGAUCUACUGCGUUACCUAA,0.542 ± 0.056
22,CUUUUCCUCUGAUCUACUGGGUUACCUAA,0.304 ± 0.036
23,GAAUACCUCAGGAUCUACUGGGUUACCUAA,0.421 ± 0.043
24,CUUUUCCACUCGAUCUACUGGGUUACCUAA,0.547 ± 0.033
25,CAAUUCCUCUGGAUCUACUGGGUUACCAUA,0.518 ± 0.076
26,CUUAAGGAGACCUAGUUCUGGGAUACCUAA,< 0.0001

row,Sequence,pre-steady-state target cleavage rate
1,CUAUUCCUCUCCUUCUACUGGGUUACCUAA,0.569 ± 0.049
2,GAAUUCCUCCGGAUCUACUGGGUUACCUAA,0.407 ± 0.058
3,CUUAAGGACUGGAUCUACUAGGUUACCUAA,0.0835 ± 0.039
4,CUUAAGUUCUGGAUCUACUGGGUUACCUAA,0.274 ± 0.04
5,CUAUUCCUCUCCAUCUACUGGGUUACCUAA,0.647 ± 0.051
6,CUAUUCCUCUGAGAUCUACUGGGUUACCUAA,0.471 ± 0.042
7,CAAUUCCUCUGGUUCUACUGGGUUACGUAA,0.688 ± 0.045
8,CUAUUCCUCUGGAUCUACUCCGUUACCUAA,0.0198 ± 0.0061
9,CAAUUCCUCUGGAUCUACUGGGUUUCCUUA,0.281 ± 0.067
10,CUUUUCCUCUUGGAUCUACUGGGUUACCUAA,0.346 ± 0.033
11,CAAUUCCUCUGGUCUACUGGGUUACCUAA,0.369 ± 0.088
12,GAAUUCCUCUGGAUACUACUGGGUUACCUAA,0.373 ± 0.056
13,CUUAACCUCUCGAUCUACUGCGUUACCUAA,0.614 ± 0.057
14,CUUAACCUCUCGAUCUUCUGGGUUACCUAA,0.47 ± 0.044
15,CUAUUCCUCUCGAUCUACUGGGUUACCUAA,0.734 ± 0.063
16,GAAUUCCUCUGGAUUACUGGGUUACCUAA,0.413 ± 0.04
17,CAAUUCCUCACGAUCUACUGGGUUACCUAA,0.784 ± 0.05
18,GAAUACCUCUGGAUCUACUGGGUUACGUAA,0.609 ± 0.038
19,CUUAUCCUCUCGAUCUACUGGGUUACCUUA,0.436 ± 0.032
20,CUAUUCCUCUGGAUCUACUGGGUUAACUAA,0.349 ± 0.071
21,CUUUUCCUCAGGAUCUACUGGGUUACCUAA,0.578 ± 0.054
22,CUAUGCCUCUGGAUCUACUGGGUUACCUAA,0.275 ± 0.037
23,GAAUUCCUCUCGAUCUACUGGGUUACGUAA,0.581 ± 0.067
24,CUAUUCCACUGGAUCUACUGGGUUACCUAA,0.588 ± 0.061
25,CUUAUCCUCUCGAUCUACUGCGUUACCUAA,0.636 ± 0.048
26,CUUAUCCUCUGGAUGCUACUGGGUUACCUAA,0.277 ± 0.034

row,Sequence,pre-steady-state target cleavage rate
1,CAAUUCCUCUGGAUCUCCUGGGUUACCUAA,0.231 ± 0.051
2,CUUAACCCUGGAUCUACUGGGUUACCUAA,0.326 ± 0.033
3,CUUUUCCUCUGGAUCUACGGGUUACCUAA,0.0476 ± 0.0059
4,CUUAAGGACGGAUCUACUGGGUUACCUAA,0.0543 ± 0.039
5,CUUUUCCUCUGGUUCUACUGGGUUACCUAA,0.621 ± 0.042
6,CAAUUCCUCUGGAUUCUACUGGGUUACCUAA,0.473 ± 0.059
7,CAAAUCCUCUGGAUCUACUGGGUUACCUAA,0.47 ± 0.069
8,CUUAUCCUCUCGAUCUACUGGGUUACGUAA,0.728 ± 0.046
9,CUAUACCUCAGGAUCUACUGGGUUACCUAA,0.465 ± 0.051
10,CUUAAGGACUGGAUCUACUGGGUCUACCUAA,0.0638 ± 0.033
11,CAAUUCCUCAGGAUCUACUGGGUUACCUAA,0.695 ± 0.062
12,CUAUUCCUCUGGAUCUACUGGGUAACCUAA,0.231 ± 0.042
13,CUAUACCUCUGGUUCUACUGGGUUACCUAA,0.696 ± 0.053
14,CUUAACCUCUGGAUCUUCAGGGUUACCUAA,0.112 ± 0.014
15,CUUAAGGACUGGAUCUACUGGGUUACCAUAA,0.051 ± 0.039
16,CUUAACCUCUGGAACUACUGGGUUAGCUAA,0.103 ± 0.016
17,CUAUUCCUGUGGAUCUACUGGGUUACGUAA,0.47 ± 0.052
18,CUUAAGGACUGGAUCUACAGCGUUACCUAA,0.00714 ± 0.0051
19,CUAUUCCUCUGGAACUACUGGGUUUCCUAA,0.337 ± 0.12
20,CUAUUCCUCUCGAUCUACUGCGUUACCUAA,0.948 ± 0.092
21,CUAUUCCUGUGGAUCUACUGGCUUACCUAA,0.0662 ± 0.017
22,CUUUUCCUCUGGACCUACUGGGUUACCUAA,0.157 ± 0.02
23,CUUAAGGUCUGGAUCAACUGGGUUACGUAA,0.293 ± 0.039
